Luciferase inh – blocks Photinus pyralis firefly luciferase activity; Potency, µM (series often up to 57.1 µM), for the others: at the top dose activity change, negative = inhibition, hits mostly inhibitors; AID 411; purified firefly luciferase, luminescence, 8 min; P08659; 72,000 tested, 2.2% active; also: % is scaled to controls: 0 for no effect and ±100 for the full control effect; nearly all actives have a fitted effect of over 40% in size
Target sequence (P08659 whole entry, looked up): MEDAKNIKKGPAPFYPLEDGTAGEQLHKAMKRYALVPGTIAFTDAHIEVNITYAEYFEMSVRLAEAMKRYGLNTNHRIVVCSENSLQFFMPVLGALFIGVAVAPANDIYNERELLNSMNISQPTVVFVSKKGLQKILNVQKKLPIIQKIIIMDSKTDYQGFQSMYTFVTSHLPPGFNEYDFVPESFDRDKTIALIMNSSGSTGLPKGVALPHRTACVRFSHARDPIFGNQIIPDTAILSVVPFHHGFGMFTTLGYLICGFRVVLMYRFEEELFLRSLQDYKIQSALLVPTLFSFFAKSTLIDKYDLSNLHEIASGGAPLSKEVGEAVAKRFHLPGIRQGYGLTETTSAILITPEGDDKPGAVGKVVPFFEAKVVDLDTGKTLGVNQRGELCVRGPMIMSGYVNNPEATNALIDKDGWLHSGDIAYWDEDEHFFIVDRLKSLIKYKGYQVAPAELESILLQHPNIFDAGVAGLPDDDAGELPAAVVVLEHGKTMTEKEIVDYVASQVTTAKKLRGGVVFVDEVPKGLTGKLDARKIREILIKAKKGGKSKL
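Luminescence read-out after 8 min at room temperature; enzyme reaction used luciferin plus 10 uM ATP (linear range) in imidazole buffer pH 7.2 with KCl, MgCl2, Tween 20 and BSA. Each sample was run as a titration.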
Tau filament bind – binds recombinant human tau filaments; Potency, µM (doses to about 57.1 µM), inactives show top-dose activity change, negative = inhibition; 71,000 tested, 2% active; AID 596; recombinant tau filaments, thioflavin S fluorescence, 15 h; filaments grown with octadecylsulfate alongside compound;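 also: % is scaled to controls: 0 for no effect and ±100 for the full control effect; actives lower thioflavin S fluorescence by blocking filaments or displacing dye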
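Recombinant tau protein (human, 1 uM final) plus 30 uM ODS in HEPES pH 7.4 with NaCl, DTT and thioflavine S. Compound present from the start; fluorescence at 510 nm after 15 h, 37 C.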
p53ts 32C tox – kills p53ts cells at the permissive temperature. H1299-p53A138V at 32C, ATP luminescence viability, 24 h. Potency, µM (doses to about 46.1 µM), inactives show at the top dose activity change, negative = cytotoxicity, most hits filed as cytotoxic. 130,000 tested, 0.93% active. AID 924;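 also: 0% = DMSO and -100% = full killing by reference compound; nearly all actives have a fitted effect of over 55% in size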
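ATP-content luminescence (ATPlite) read-out after 24 h compound exposure at 32C in H1299-p53A138V cells (600/well). Tested up to 46 uM. Normalized to DMSO (0%) and 100 uM tamoxifen (100% killing); Hill-fit AC50.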
p53ts 39C tox – p53ts cell cytotoxicity, nonpermissive temperature. 130,000 tested, 1.5% active. H1299-p53A138V viability at 39C, ATP luminescence, 24 h. Potency, µM (series often up to 46.1 µM), for inactives: at the top dose activity change, negative = cell killing, hits mostly cytotoxic; also: % is scaled to controls: 0 for no effect and ±100 for the full control effect; nearly all actives have a fitted effect of over 55% in size
Imprint erasure – genomic imprint erasure induction | mouse ES Peg3-LacZ reporter, beta-gal luminescence, 40 h | 110,000 tested, 0.02% active | AID 1948 | Potency, µM (series often up to 60.7 µM), for inactives: at the top dose activity change, positive = activation, actives largely listed as activators
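Imprint erasure is scored as LacZ activity from the silenced maternal Peg3 allele in feeder-free female ES cells cultured 40 h with LIF. Luminescence is normalized to in-plate negative controls and fitted to the Hill equation.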
Active calls of the source: *; ? = inconclusive; / = no result given; [ ] = remark or other dose. Shown are actives, neighbours in structure and some others; about 3.4% of the full set was active somewhere. Calls follow the shape of the dose curve; as a rule, active = well fitted curve in the direction sought with a large enough effect; inconclusive = small, poorly fitted or top-dose-only effect, or another doubt; inactive = no such curve, though single readings can be large; an effect the other way counts as inactive or inconclusive. Potency is read from the fitted curve at half-maximal effect.

SMILES | Luciferase inh | Tau filament bind | p53ts 32C tox | p53ts 39C tox | Imprint erasure
O=C(Nc1cccc(OC(=O)c2ccco2)c1)c1ccco1 | -5.5% | 10.0% | -5.6% | 1.4% | -42.2%
N#CCCS(=O)(=O)c1nnnn1-c1ccccc1 | -6.9% | 0.6% | ? | 20µM* | -27.3%
COc1ccccc1CNC(=O)C1CCN(Cc2cc3ccccc3n2Cc2cccc(C)c2)CC1 | / | / | 12.8% | -28.0% | -16.5%[10.9 µM]
CCc1ccc2nc(N3CCN(C(=O)C4CC4)CC3)sc2c1 | / | / | 5.0% | -24.1% | -2.1%[10.9 µM]
Cc1nc2nc(NC(=O)c3cccc(Cl)c3)[nH]n2c(=O)c1Cc1ccccc1 | / | / | 8.2% | -20.4% | -8.2%[10.9 µM]
O=C(Nc1ccc2c(c1)Cc1ccccc1-2)c1ccco1 | 10µM* | 28.5% | ? | ? | -35.2%
Cc1cc(C)n(-c2ccc(C(=O)Nc3ccc4c(c3)OCCO4)cc2)n1 | 12.6µM* | -7.2% | ? | ? | -14.2%
Cc1cccc(N2CCN(Cc3nnc(-c4cccc(Br)c4)o3)CC2)c1C | / | / | 6.3% | -16.5% | 10.3%[10.9 µM]
Cc1cc(C(=O)OCC(=O)N2CCN(c3ccccc3)CC2)c2ccccc2n1 | -5.0% | 12.6µM* | 4.0% | 2.0% | -1.9%
Cc1nn2c(=O)cc(COC(=O)c3cccs3)nc2s1 | / | / | -4.9% | -19.8% | -12.7%[10.9 µM]
O=C(Nc1cccc(-c2nc3cccnc3s2)c1)c1ccco1 | 20µM* | 13.3% | -28.9% | -14.6% | -9.6%
O=c1ccc2cc3c([nH]c4ccc(Br)cc43)oc-2c1O | -3.4% | 12.6µM* | 4.3% | 7.9% | 1.0%
O=C(Cn1c(=O)n(Cc2ccccc2)c(=O)c2sc3ccccc3c21)Nc1ccc(F)cc1 | / | / | ? | 10µM* | -13.5%[10.9 µM]
Nc1ccc(C2CCCc3nonc32)c2nonc12 (configuration not stated) | 0.2% | 25.1µM* | 7.8% | -8.0% | -22.5%
COc1ccc(C(CC(=O)NC(C)(C)C)n2cccc2)cc1 (configuration not stated) | 0.8% | 3.3% | -1.9% | 7.1% | -7.5%
CCOC(=O)Cc1csc(NC(=O)c2ccc(C)o2)n1 | -3.7% | 1.0% | -8.7% | -0.7% | -42.2%
Cc1ccc(CNc2nc3nc(C)c(Cl)c(C)n3n2)cc1 | / | / | 1.0% | 17.2% | 6.9%[10.9 µM]
CCOC(=O)c1cc(-c2ccc(C)cc2)n(CC(=O)Nc2ccc(OC)c(Cl)c2)c1C | / | / | ? | 7.94µM* | -31.5%[10.9 µM]
O=C(Nc1cccc(F)c1)C1CCN(S(=O)(=O)c2ccc3[nH]c4c(c3c2)CCCCC4)CC1 | / | / | 17.3% | -2.9% | -12.8%[10.9 µM]
C=CC(=O)CC | / | 2.9% | 8.2%[1.84 µM] | -7.6% | 31.6µM*
COc1ccc(O)c(-c2cc(-c3cccs3)[nH]n2)c1 | 15.8µM* | -7.3% | -10.8% | -28.9% | -22.3%
O=C(Nc1nc2ccccc2[nH]1)c1ccccc1F | 1µM* | -4.6% | 1.26µM* | 1.58µM* | -94.7%
CSc1ccc(CNc2ncc(-c3ccccc3)n2C)cc1 | / | / | -12.4% | 10.4% | -34.0%[10.9 µM]
Cc1ccc(Cl)cc1N1CCN(C(=O)c2cnc(N3CCOCC3)c3ccccc23)CC1 | / | / | -0.7% | -7.7% | 12.7%[10.9 µM]
O=C1C(Cl)=C(N2CCCCC2)C(=O)N1c1ccccc1 | -2.1% | -3.8% | 16.4% | 0.2% | 0.0%
SMILES | Luciferase inh | Tau filament bind | p53ts 32C tox | p53ts 39C tox | Imprint erasure
O=C(CSc1nc2c(oc3ccccc32)c(=O)[nH]1)Nc1cccc(Cl)c1 | / | / | 10µM* | 7.94µM* | 12.6%[10.9 µM]
CC(C)N=C(N)/N=C(\N)Nc1ccc(Cl)cc1 | 3.6%[25.5 µM] | ? | -2.1%[20.6 µM] | -1.4%[20.6 µM] | -8.3%[16.8 µM]
NC(=O)c1ccccc1N/C=C/C(=O)c1cccs1 | / | / | 11.2µM* | ? | /
CC(=O)C(C(C)=O)c1c(Cl)c(O)c(O)c2c(C(=O)c3ccccc3)coc12 | ? | 25.1µM* | 12.6µM* | ? | -35.4%
C=CCNc1nc2c3ccccc3n(C(C)=O)c2s1 | 20µM* | -1.4% | -23.2% | -21.0% | -18.8%
COc1ccccc1-c1cc(C(=O)N2CCN(c3ccccc3OC)CC2)no1 | -0.2% | -0.5% | 12.4% | -8.9% | -16.1%
O=c1cc(-c2ccc(O)c(O)c2)oc2cc(O[C@@H]3O[C@@H](CO)[C@@H](O)[C@@H](O)[C@H]3O)cc(O)c12 | -2.3%[11.4 µM] | ? | / | / | /
CCOC(=O)c1cccc(NC(=O)c2cc3sccc3n2C)c1 | ? | 15.0% | -25.6% | -4.4% | -22.4%
COc1ccc(Cl)cc1N=Nc1ncc[nH]1 | -0.3% | 39.8µM* | -3.2% | -11.0% | -10.4%
